Among the test systems are DU-145 prostate; K-562 leukemia; MALME-3M melanoma; MDA-MB-231 breast; RXF 393 renal; SF-268 CNS; SF-295 CNS; SF-539 CNS; UACC-257 melanoma; M14 melanoma; HCT-15 colon; HT29 colon; SNB-75 CNS; SNB-19 CNS; U251 CNS; PC-3 prostate; SK-MEL-5 melanoma; UACC-62 melanoma; LOX IMVI melanoma; SK-MEL-28 melanoma.
What all share (assay): NCI-60 one-dose screen, 48 h (100 = growth as untreated, 0 = no growth, -100 = all killed)
What all share (conditions): 10 µM unless noted

This is part of a sample that, as a whole, favours compounds with a hit. Of some 83,000 tested, about 20% had one in any assay.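 48-hour exposure, single concentration, 96-well plates; percent growth endpoint where 0 means no net growth. Active: below 10.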 Unmarked numbers belong to inactive results. Calls of active or inactive are those of the source.

For the molecule `NC(=O)c1c(NC(=O)c2ccccc2)sc2c1CCC(=O)C2`, the growth was 35% with DU-145 prostate; 5.24% (active) in the assay on K-562 leukemia; 7.31% (active) in the assay with MALME-3M melanoma; 0.799% (active) with MDA-MB-231 breast; 18.7% in the assay with RXF 393 renal; 17.7% in the assay on SF-268 CNS. Besides, the growth in the assay on SF-295 CNS is 33.4%; in the assay with SF-539 CNS it was 16.1%; in the assay with UACC-257 melanoma, 4.86% (active); in the assay with M14 melanoma, 20.9%; with HCT-15 colon it was 12.4%; with HT29 colon, 9.53% (active). Further, the growth in the assay with SNB-75 CNS is -3.05% (active); in the assay on SNB-19 CNS, 18.6%; in the assay on U251 CNS, 17.6%; in the assay on PC-3 prostate it was 10.1%; with SK-MEL-5 melanoma, -57.6% (active); in the assay on UACC-62 melanoma, 10.7%. Besides, the growth was 17.6% in the assay with LOX IMVI melanoma and 34.9% in the assay on SK-MEL-28 melanoma.
Regarding `Oc1ccc(CN2CCC(N3CCCCC3)CC2)c2cccnc12`, the growth in the assay on DU-145 prostate was 37.9%; in the assay with K-562 leukemia it was 15.8%; with MALME-3M melanoma, 9.88% (active); with MDA-MB-231 breast, 15.2%; with RXF 393 renal it was 29.6%; with SF-268 CNS, 38.9%. Also, the growth is 38.4% in the assay on SF-295 CNS; 22% with SF-539 CNS; 21% in the assay on UACC-257 melanoma; 30.3% in the assay on M14 melanoma; 18% in the assay with HCT-15 colon; 105% in the assay on HT29 colon. In addition, the growth in the assay on SNB-75 CNS was 25.4%; in the assay on SNB-19 CNS it was 23.7%; in the assay with U251 CNS, 17.6%; in the assay with PC-3 prostate, 17.9%; in the assay on SK-MEL-5 melanoma, -29.4% (active); in the assay on UACC-62 melanoma it was 14.9%. The growth is 17.8% in the assay on LOX IMVI melanoma and 33.4% with SK-MEL-28 melanoma.
For `O=[N+]([O-])c1ccc(-c2nc(N3CCOCC3)c3c4c(sc3n2)CCCC4)cc1`, the growth in the assay with DU-145 prostate was 113%; in the assay on K-562 leukemia, 99.6%; in the assay with MALME-3M melanoma, 89.2%; in the assay with MDA-MB-231 breast it was 81%; in the assay on RXF 393 renal, 104%; with SF-268 CNS, 94.8%. In addition, the growth is 87.4% in the assay on SF-295 CNS; 102% in the assay with SF-539 CNS; 92.7% with UACC-257 melanoma; 85.6% in the assay with M14 melanoma; 97.8% in the assay on HCT-15 colon; 94.8% in the assay on HT29 colon. Besides, the growth was 76.6% in the assay on SNB-75 CNS; 115% in the assay with SNB-19 CNS; 102% in the assay with U251 CNS; 101% with PC-3 prostate; 94.1% with SK-MEL-5 melanoma; 85.1% with UACC-62 melanoma. The figures for the growth in the assay with LOX IMVI melanoma and with SK-MEL-28 melanoma were 86% and 111%, respectively.
Take `Cc1nc2sc(C(=O)Nc3ccccc3)c(N)c2cc1C(=O)c1ccccc1`: the growth with DU-145 prostate was 56.1%; in the assay with K-562 leukemia, 32.4%; in the assay on MALME-3M melanoma, 68.3%; with MDA-MB-231 breast it was 58%; in the assay on RXF 393 renal, -0.48% (active); in the assay on SF-268 CNS, 47.8%. Further, the growth in the assay with SF-295 CNS is -9.52% (active); in the assay with SF-539 CNS, 33.4%; in the assay on UACC-257 melanoma, 49.8%; in the assay with M14 melanoma, 39.8%; in the assay with HCT-15 colon it was 24.4%; with HT29 colon, 22.9%. Further, the growth was 26.2% in the assay on SNB-75 CNS; 21.3% with SNB-19 CNS; 25.4% in the assay with U251 CNS; 33.4% in the assay with PC-3 prostate; 31.9% with SK-MEL-5 melanoma; 17.4% in the assay on UACC-62 melanoma. Moreover, the results for the growth in the assay on LOX IMVI melanoma and in the assay on SK-MEL-28 melanoma were 50% and 46.8%, respectively.
As to `C=CCc1c(O)c(C(=O)/C=C/c2ccc(Cl)cc2)c(OC)c2ccoc12`, the growth in the assay on DU-145 prostate is 78.5%; in the assay on K-562 leukemia, 47.2%; with MALME-3M melanoma it was 34.6%; in the assay with MDA-MB-231 breast it was 49.4%; in the assay with RXF 393 renal, 21.9%; with SF-268 CNS it was 53.8%. Besides, the growth was 33.1% in the assay on SF-295 CNS; 50.7% in the assay on SF-539 CNS; 39.4% in the assay with UACC-257 melanoma; 58.3% with M14 melanoma; 41.3% with HCT-15 colon; 36.6% with HT29 colon. Further, the growth is 80.1% in the assay on SNB-75 CNS; 63.2% with SNB-19 CNS; 37.7% with U251 CNS; 30.9% in the assay with PC-3 prostate; 52.6% in the assay with SK-MEL-5 melanoma; 48.1% in the assay with UACC-62 melanoma. The results for the growth with LOX IMVI melanoma and in the assay on SK-MEL-28 melanoma were 34.8% and 63.5%, respectively.
Consider `CO[C@H]1/C=C(/C)CCC[C@H](C)[C@H](O)[C@@H](C)C(=O)C(C)(C)[C@@H](O)CC(=O)O[C@@H]1/C(C)=C/c1csc(C)n1`, for which the growth with DU-145 prostate is -48.1% (active); in the assay on K-562 leukemia, 13.9%; with MALME-3M melanoma, 45.2%; in the assay with MDA-MB-231 breast it was 10.3%; in the assay on RXF 393 renal, -23.4% (active); in the assay with SF-268 CNS, 36.5%. Besides, the growth in the assay on SF-295 CNS was -17.8% (active); in the assay on SF-539 CNS, 1.38% (active); in the assay on UACC-257 melanoma it was 56.2%; with M14 melanoma, 3.27% (active); with HCT-15 colon it was 16.3%; in the assay with HT29 colon it was -4.27% (active). The growth with SNB-75 CNS was -32.1% (active); in the assay with SNB-19 CNS, 31.2%; with U251 CNS, 15.4%; in the assay with PC-3 prostate, 26.6%; in the assay with SK-MEL-5 melanoma it was 20.6%; with UACC-62 melanoma it was 36.8%. The growth in the assay on LOX IMVI melanoma is 14.3%; with SK-MEL-28 melanoma, 39.6%.
Consider `COc1cccc(/C=C/C(=O)c2cc3c(N)c(C(=O)Nc4ccccc4)sc3nc2C)c1`, for which the growth with DU-145 prostate is 12%; with K-562 leukemia it was 13.3%; in the assay on MALME-3M melanoma it was 68.6%; with MDA-MB-231 breast it was 17.1%; in the assay on RXF 393 renal, -74.6% (active); with SF-268 CNS, 18.2%. The growth is 44.8% with SF-295 CNS; -16% (active) in the assay on SF-539 CNS; 71.8% with UACC-257 melanoma; 29.9% in the assay on M14 melanoma; -35.1% (active) with HCT-15 colon; -7.47% (active) in the assay with HT29 colon. The growth is 3% (active) in the assay with SNB-75 CNS; -3.91% (active) in the assay with SNB-19 CNS; -52.9% (active) with U251 CNS; 41.7% in the assay on PC-3 prostate; 34.8% in the assay with SK-MEL-5 melanoma; 20.2% with UACC-62 melanoma. Further, the growth is -83.2% (active) in the assay with LOX IMVI melanoma and 50.4% in the assay with SK-MEL-28 melanoma.
In the case of `CC(C)(C)n1cc(-c2ccnc(NCCCNS(=O)(=O)c3ccc(F)cc3)c2)c(-c2cccc(F)c2)n1`, the growth in the assay with DU-145 prostate was 77.7%; in the assay with K-562 leukemia it was 18.1%; with MALME-3M melanoma, 85.4%; with MDA-MB-231 breast, 75.6%; in the assay with RXF 393 renal, 68%; in the assay with SF-268 CNS it was 74.3%. Further, the growth is 74% with SF-295 CNS; 68.7% in the assay on SF-539 CNS; 89.2% in the assay on UACC-257 melanoma; 53.8% in the assay on M14 melanoma; 5.18% (active) with HCT-15 colon; 6.93% (active) in the assay on HT29 colon. Further, the growth was 85% in the assay with SNB-75 CNS; 72.7% with SNB-19 CNS; 45.5% in the assay on U251 CNS; 46.1% in the assay on PC-3 prostate; 33.7% with SK-MEL-5 melanoma; 72.7% with UACC-62 melanoma. Besides, the growth in the assay on LOX IMVI melanoma was 33.7%; in the assay with SK-MEL-28 melanoma, 82.4%.
